Ba CapD inh – Bacillus anthracis CapD inhibitors, primary screen, biochemical, fluorescence intensity; CapD gamma-glutamyltranspeptidase (Bacillus anthracis Ames Ancestor); purified CapD enzyme, fluorescence intensity read-out; stronger effect = lower value; z-score (no concentration beside the values); actives 0.23% (n = 140,000); AID 492967, 2010; in the data active means z-score mostly below about -2.9, no sharp cut-off; inactive means mostly above about -1.9
* marks the source's active call; other numbers are inactive results. Many of the other results were omitted from the sample, so hits are more common in it than they were.

SMILES	Ba CapD inh
O=C(CSc1nnc(-c2ccc(C(F)(F)F)cc2)o1)c1ccc(Cl)cc1	-0.685
CN(C)/C=C/C(=O)c1ccco1	-4.41*
COc1ccc(N/C=C/c2onc(-c3ccccc3Cl)c2C#N)c(OC)c1	-1.3
COc1ccccc1NC(=O)CN1C(=O)/C(=C/c2cc(OC)c(OC)c(OC)c2)SC1=S	-0.59
Cc1[nH]nc2nc(SCC(=O)NCc3ccccc3)n(-c3ccc(Br)cc3)c(=N)c12	0.065
NCc1cn2ccccc2n1	2.17
Cc1cccc(/C=C2\Sc3ccc(C(=O)NC(C)C)cc3N(C)C2=O)c1	-0.11
COc1c(C(=O)NC2CCN(Cc3cc(C)n(-c4ccccc4)c3C)C2)cnc2c1c(C)nn2C (stereo unspecified)	-0.355
O=C1NC(=S)NC(=O)C1=Cc1ccc(OCc2ccc(C(=O)O)cc2)c(Br)c1	-4.99*
CCOc1cc(/C=C2\SC(=S)N(C(C(=O)O)C(C)C)C2=O)ccc1O (stereo unspecified)	-4.79*
O=C(Cn1cncn1)N/N=C/c1ccc(Oc2ccccc2)cc1	0.69
CN(C)/C=C1\SC(=O)N(c2ccccc2)C1=O	-6.37*
O=C(NCCc1ccccc1)c1ccc(-n2cc(-c3nc4ccccc4o3)cn2)cc1	-0.115
NNc1ncc(Cl)cc1C(F)(F)F	0.465
N#CC1=C(N)Oc2cc(O)ccc2C1c1ccccc1 (stereo unspecified)	0.165
N#C/C(=C\C=C\c1ccco1)c1nc2c(s1)CCCC2	-3.58
O=C(Cn1c(=S)[nH]c2ccccc21)c1ccc(-c2ccccc2)cc1	0.53
COc1ccc(N/N=C(/C#N)S(=O)(=O)c2nsc(C)c2C#N)cc1	-5.8*
CCO/C=C1\SC(=S)N(c2ccc(Cl)cc2)C1=O	0.45
CCOC(=O)NS(=O)(=O)c1ccccc1	0.8
O=C1NC(=S)NC(=O)C1=C/C=C/c1ccccc1	0.025
O=C(NCc1ccco1)C1c2ccccc2Oc2ccccc21	0
COCCCNC(=S)N/N=C/c1ccc(N(C)C)cc1	43.4
CCN(CC)CCNc1ccnc2cc3ccccc3cc12	3.98
Brc1ccccc1[C@@H]1Nc2ccccc2[C@@H]2C=CC[C@@H]21	-0.465
SMILES	Ba CapD inh
Cc1cc(C(=O)O)ccc1-n1c(C)ccc1C	-0.395
Cc1cc(C)c(C=C2C(=O)OC(C)(C)OC2=O)[nH]1	-4.07
COc1cc(NS(=O)(=O)c2ccc3c(c2)CCN3C(=O)CCC(=O)O)c(C(=O)O)cc1OC	-4.28*
O=C(O)c1ccc(C(=O)O)c2c(-c3ccc4c(=O)n5c6ccccc6nc5c5ccc(C(=O)O)c3c45)ccc(C(=O)O)c12	-8.43*
CCOc1ccc(N(CC)c2nc(-c3ccc(OC)cc3)no2)cc1	-0.59
O=C(c1ccccc1)C1CCN(c2ccc(C(F)(F)F)cc2[N+](=O)[O-])CC1	-0.525
CC(=O)Oc1ccc(N(C(C)=O)S(=O)(=O)c2ccccc2)cc1	-4.21*
O=C(Nc1ccccc1)C(C(F)(F)F)C(F)(F)F	-3.58*
CCc1ccc(-n2c(N)c(C(=O)Nc3ccccc3OC)sc2=S)cc1	-0.6
CC(C(=O)O)N1C(=O)/C(=C/c2ccccc2Cl)SC1=S (stereo unspecified)	-1.79
Cc1ccc(-c2cccc(=O)o2)cc1	-3.96*
CC(=O)N1C(=O)c2ccccc2C1=O	-5.4*
Fc1ccc(-c2cc3ccccc3[nH]2)cc1	75.1
O=c1c2cccnc2nc(SCc2ccccc2F)n1Cc1ccccc1	1.01
O=C(OCCN1CNC(=S)NC1)N1CCC(O)(Cc2ccccc2)CC1	-0.625
Cc1ccc2nc(-c3ccc(NC(=O)c4cccc([N+](=O)[O-])c4)cc3)sc2c1	5.25
CS(=O)(=O)c1ccc(-n2cc(-c3ccc(C(=O)NCc4cccc(C(F)(F)F)c4)cn3)cn2)cc1	12.5
O=C(Cc1ncc(C(F)(F)F)cc1Cl)NCc1ccc2c(c1)OCO2	-0.11
Cc1ccc(S(=O)(=O)NC(=O)N2CCC(c3nc(-c4cccc(C(F)(F)F)c4)no3)CC2)cc1	-0.04
COc1ccc(CCNC(=O)CCn2c(SCC(=O)n3nc(N)cc3C)nc3ccccc3c2=O)cc1OC	0.965
O=C1NC(=O)/C(=C\C=C\c2ccccc2)S1	0.62
O=C(NCCCN1CCOCC1)c1nnc(-c2ccc3c(c2)OCO3)o1	-0.06
O=C(Cc1c(Cl)cccc1Cl)NNC(=O)c1cnn(-c2ccc([N+](=O)[O-])cc2)c1C(F)(F)F	-0.795
S=C(N/N=C\c1ccco1)Nc1ccccc1	-3.3
COCC(=O)Nc1ccc(-c2cn3cccnc3n2)cc1	-0.005
SMILES	Ba CapD inh
CC(=O)Nc1ccc(Nc2nc3nonc3nc2Nc2ccc(Br)cc2)cc1	-1.15
CN(C)/C=C/C=C/c1cc(=O)cc(/C=C/C=C/N(C)C)o1	-14.6*
O=C(c1ccccc1)c1cc(Br)ccc1NC(=O)c1cc2ccccc2oc1=O	0.24
Cc1ccc(C(=O)N(CC(C)C)CC(C)C)cc1C	0.045
O=C(Nc1cccc(C(=O)c2ccccc2)c1)c1ccc([N+](=O)[O-])cc1	-0.51
COc1ccc(OC)c(/C=C2/SC(=S)N(CC(=O)O)C2=O)c1	-2.25
COc1ccc(NC(=O)c2sc(=S)n3c2[nH]c(=O)c2ccccc23)cc1	-2.34
COc1ccc(C2CC(=O)NC(SCC(=O)Nc3ccc(C)c(C)c3)=C2C#N)cc1OC (stereo unspecified)	0.035
Cc1ccc(N2CCN(C(=O)C3(C)CCC(C(=O)O)C3(C)C)CC2)cc1 (stereo unspecified)	-0.19
Clc1ccc(CN2COc3c(cc(Cl)c4cccnc34)C2)cc1	0.45
CN(C)c1ccc(N/C=C/C(=O)c2ccco2)cc1	-2.41
OCCN1CCN(C(c2ccccc2)c2ccc3cccnc3c2O)CC1 (stereo unspecified)	-5.25*
C/C(=N\N1C(=O)c2ccccc2C1=O)C1C(=O)c2ccccc2C1=O	-0.46
OCCn1c(-c2ccccc2)nc2ccccc21	2.36
COc1cccc(C(=O)NN)c1	0.76
Cn1c(=O)n(C)c2cc(S(=O)(=O)N(Cc3ccccc3)C(=O)c3ccncc3)ccc21	-7.59*
CCS(=O)(=O)C1=NSC2=NC(=O)/C(=C\c3ccco3)C(=N)N21	-3.41
O=S(=O)(NCc1c(F)cccc1F)c1ccc(Br)s1	-0.24
CCOC(=O)c1c(CN2CCOCC2)n(CC(=O)OC)c2cc(Br)c(OC)cc12	-0.02
CN(C)S(=O)(=O)c1ccc(C(=O)Nc2nnc(C34CC5CC(CC(C5)C3)C4)s2)cc1	-0.335
NC(CC(=O)O)c1ccccc1[N+](=O)[O-] (stereo unspecified)	-0.335
Cc1ccc(CSc2nc(NC3CC3)c3sc4ccccc4c3n2)cc1	0.6
CCCCCc1ccc(CN)cc1	-0.56
O=C(O)CCN1C(=O)/C(=C\c2ccccc2)SC1=S	-1.22
CS(=O)(=O)c1ccc(C(=O)Nc2ccccc2)cc1	-2.85*
CCC(=O)N1CCc2cc(S(=O)(=O)Nc3ccccc3OC)ccc21	0.41
CCCC(=O)Oc1ccc(N(C(=O)CCC)S(=O)(=O)c2ccccc2)cc1	-0.49
COc1ccc(C(CC#N)C(C)C)cc1 (stereo unspecified)	-0.445

High-throughput results (PubChem BioAssay)
